Measurements: PubChem BioAssay (NCATS)
Inconclusive results are not listed. Where a call stands in place of a potency, no number is given. Unmarked numbers belong to inactive results. Active and inactive are the calls of the source. The call rests on the fitted dose curve; in most records, active means well fitted inhibition curve with a large enough effect; inconclusive means small, poorly fitted or top-dose-only effect; inactive means flat fitted curve, though single readings scatter.

Key:
[1] = molecular target: Glutathione peroxidase 1 (Homo sapiens) (UniProt P07203); test: Primary qHTS Assay for Inhibitors of Recombinant Selenoprotein Glutathione Peroxidase 1 (GPX1) (AID 1845191)
How it was run: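 GR-coupled readout: NADPH consumption tracked by fluorescence, ex 340/em 450 nm, at t=0 and after 15 min at RT. Final mix 10 nM GPX1, 1 mM GSH, 0.5 mM CHP, 0.5 mM NADPH, 100 nM GR, 0.01% BSA, following 30 min enzyme–compound preincubation.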

[2] = molecular target: Phospholipid hydroperoxide glutathione peroxidase GPX4 (Homo sapiens) (UniProt P36969); test: Primary qHTS Assay for Inhibitors of Recombinant Selenoprotein Glutathione Peroxidase 4 (GPX4) (AID 1845192); on activity change, negative = inhibition: series mostly up to about 50 µM
How it was run: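 Steps: GPX4 plus compound, 30 min RT; add GR/GSH/NADPH master mix; start with cumene hydroperoxide; read 340/450 nm fluorescence at 0 and 15 min. Finals were 200 nM GPX4, 1 mM GSH, 0.5 mM CHP, 0.5 mM NADPH, 100 nM GR.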
Further: nearly all actives have a fitted effect of over 65% in size.
Potency means the concentration at half of the fitted maximal effect.

Glutathione peroxidase 1 (Homo sapiens), sequence (P07203 whole entry, looked up): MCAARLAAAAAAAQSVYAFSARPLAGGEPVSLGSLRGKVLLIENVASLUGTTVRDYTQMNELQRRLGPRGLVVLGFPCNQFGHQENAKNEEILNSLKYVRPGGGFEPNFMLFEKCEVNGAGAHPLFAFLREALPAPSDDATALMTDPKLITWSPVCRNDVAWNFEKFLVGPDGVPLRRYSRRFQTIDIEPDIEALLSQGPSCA
Phospholipid hydroperoxide glutathione peroxidase GPX4 (Homo sapiens), sequence (P36969 whole entry, looked up): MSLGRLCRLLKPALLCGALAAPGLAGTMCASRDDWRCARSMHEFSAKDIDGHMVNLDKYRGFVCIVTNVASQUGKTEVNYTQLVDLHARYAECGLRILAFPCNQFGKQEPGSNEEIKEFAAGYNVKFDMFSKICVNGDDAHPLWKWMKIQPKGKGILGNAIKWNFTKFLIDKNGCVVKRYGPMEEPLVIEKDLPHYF

Row | Structure (SMILES) | Potency [1] | Potency [2] | activity, negative = inhibition [1] | activity change, negative = inhibition [2]
1 | CCCCCCCCCC(=O)NO | inactive | inactive | – | –
2 | C[C@]12CCC(=O)C[C@@H]1CC[C@@H]1[C@@H]2CC[C@]2(C)C=CC[C@@H]12 | inactive | inactive | – | –
3 | CO[C@H]1O[C@@H]2O[C@@]3(C)CC[C@H]4[C@H](C)CC[C@@H]([C@H]1C)[C@@]24OO3 | inactive | inactive | – | –
4 | COc1ccc2c(=O)c(C)c(-c3ccccc3)oc2c1CN(C)C | inactive | inactive | – | –
5 | CCC(O)c1ccccc1 (configuration not stated) | inactive | inactive | – | –
6 | CCN(CC)CCOC(=O)c1cccnc1 | inactive | inactive | – | –
7 | Oc1cc(O)cc(O)c1 | inactive | inactive | – | –
8 | C[C@H](NCCc1ccc(O)cc1)[C@H](O)c1ccc(O)cc1 | inactive | inactive | – | –
9 | CO[C@@H]1[C@H](OC(=O)/C=C/C=C/C=C/C=C/C(=O)O)CC[C@]2(CO2)[C@H]1[C@@]1(C)O[C@@H]1CC=C(C)C | inactive | 14.1 µM (active) | – | –
10 | CCSc1ccc2c(c1)N(CCCN1CCN(C)CC1)c1ccccc1S2 | inactive | inactive | – | –
11 | CCCc1ccc(C(=O)O)cc1 | inactive | inactive | – | –
12 | O=S(=O)(O)CC(S)CS (configuration not stated) | 10.1 µM (active) | 7.08 µM (active) | – | –
13 | CC(C)C[C@H](NC(=O)[C@@H](COC(C)(C)C)NC(=O)[C@H](Cc1ccc(O)cc1)NC(=O)[C@H](CO)NC(=O)[C@H](Cc1c[nH]c2ccccc12)NC(=O)[C@H](Cc1cnc[nH]1)NC(=O)[C@@H]1CCC(=O)N1)C(=O)N[C@@H](CCCN=C(N)N)C(=O)N1CCC[C@H]1C(=O)NNC(N)=O | inactive | inactive | – | –
14 | NC(=O)[C@H]1O[C@@H](O)[C@H](O)[C@@H](O)[C@@H]1O | inactive | inactive | – | –
15 | FC(F)OC(Cl)C(F)(F)F (configuration not stated) | inactive | inactive | – | –
16 | C=C(C)C1CC=C(C)CC1 (configuration not stated) | inactive | inactive | – | –
17 | O=C(OCc1ccccc1)c1ccc(O)cc1 | inactive | inactive | – | –
18 | CN1CCN(C(c2ccccc2)c2ccc(Cl)cc2)CC1 (configuration not stated) | inactive | inactive | – | –
19 | O=C(NNCS(=O)(=O)O)c1ccncc1 | 5.7 µM (active) | 3.98 µM (active) | – | –
20 | CC(C)[C@H](N)C(=O)OCC(CO)OCn1cnc2c(=O)[nH]c(N)nc21 (some centres not stated) | inactive | inactive | – | –
21 | COc1ccc(/C=C/C(=O)OCCC(C)C)cc1 | inactive | inactive | – | –
22 | FC(F)(F)C(F)(F)C(F)(F)C(F)(F)C(F)(F)F | inactive | inactive | – | –
23 | CCCCCc1ccc(C)cc1O | inactive | inactive | – | –

Row | Structure (SMILES) | Potency [1] | Potency [2] | activity, negative = inhibition [1] | activity change, negative = inhibition [2]
24 | CCCCC[C@H](O)/C=C/[C@@H]1[C@H]2C/C(=C/CCCC(=O)O)O[C@H]2C[C@H]1O | inactive | inactive | – | –
25 | CCCCCCCCCCCCCCCCCC(=O)OCC(C)O (configuration not stated) | inactive | inactive | – | –
26 | CCCCCCCCCCCCCC(=O)OCC(COP(=O)([O-])OCC[N+](C)(C)C)OC(=O)CCCCCCCCCCCCC (configuration not stated) | inactive | inactive | – | –
27 | CS(=O)(=O)OCC(O)C(O)COS(C)(=O)=O (configuration not stated) | inactive | inactive | – | –
28 | CC[C@H](CC[C@@H](C)[C@H]1CC[C@H]2[C@@H]3CC=C4C[C@@H](O)CC[C@]4(C)[C@H]3CC[C@]12C)C(C)C | inactive | inactive | – | –
29 | CCCCC(O)c1ccccc1 (configuration not stated) | inactive | inactive | – | –
30 | CN1C(=O)C[C@@H](C(=O)N[C@@H](Cc2cnc[nH]2)C(=O)N2CCC[C@H]2C(N)=O)NC1=O | inactive | inactive | – | –
31 | O=P(O)(O)OP(=O)(O)O | inactive | inactive | – | –
32 | O=C(O)CCC(=O)c1ccc(-c2ccccc2)cc1 | inactive | inactive | – | –
33 | NC(=O)OCC(O)COc1ccc(Cl)cc1 (configuration not stated) | inactive | inactive | – | –
34 | C[C@@](Cc1ccc(O)c(O)c1)(NN)C(=O)O | inactive | inactive | – | –
35 | CC(C)(C)NCC(O)CSc1nc(-c2ccc(C(N)=O)s2)cs1 (configuration not stated) | 22.7 µM (active) | 12.6 µM (active) | – | –
36 | c1ccc2ccccc2c1 | inactive | inactive | – | –
37 | CC(=O)[O][Al][O]C(C)=O | – | – | -5.17% [at 9.52 µM] | -11.7% [at 9.73 µM]
38 | FC(F)(F)C(F)(F)C(F)(F)C(F)(F)C(F)(F)C(F)(F)F | inactive | inactive | – | –
39 | C[Se]CC[C@H](N)C(=O)O | inactive | inactive | – | –
40 | Cc1ncc(COP(=O)(O)O)c(CN)c1O | inactive | inactive | – | –
41 | CC1(C)[C@@H]2CC[C@@]1(C)[C@H](OC(=O)CSC#N)C2 | inactive | inactive | – | –
42 | CNC(=O)c1c(I)c(C(=O)NCC(=O)Nc2c(I)c(C(=O)O)c(I)c(C(=O)NCCO)c2I)c(I)c(N(C)C(C)=O)c1I | inactive | inactive | – | –
43 | CC1=CC(=C(c2ccc(N)cc2)c2ccc(N)cc2)C=CC1=N | inactive | inactive | – | –
44 | CC(C)(CO)[C@@H](O)C(=O)NCCC(=O)NCCSSCCNC(=O)CCNC(=O)[C@H](O)C(C)(C)CO | inactive | inactive | – | –
45 | NC(=O)c1ccc[n+]([C@@H]2O[C@H](COP(=O)([O-])OP(=O)(O)OC[C@H]3O[C@@H](n4cnc5c(N)ncnc54)[C@H](O)[C@@H]3O)[C@@H](O)[C@H]2O)c1 | inactive | inactive | – | –
46 | COc1cc2c(cc1OC)[C@@H](Cc1cc(OC)c(OC)c(OC)c1)[N+](C)(CCCOC(=O)CC/C=C/CCC(=O)OCCC[N+]1(C)CCc3cc(OC)c(OC)cc3[C@H]1Cc1cc(OC)c(OC)c(OC)c1)CC2 (some centres not stated) | inactive | inactive | – | –
